# Measurements published in PubChem BioAssay (NCATS).
# The source made the active and inactive calls. How the calls were made is not given here.
# Test system: HIV-1 nucleocapsid protein NCp7 (binding to TG oligonucleotide)
# Experiment: HIV Nucleocapsid (AID 346);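 further: potency is for inhibitors that block NC binding and lower polarization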
# Conditions: HIV-1 NC / fluorescein-TGTGTGTG probe, fluorescence polarization
# In short: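 HIV-1 NC (100 nM) binding to fluorescein-labelled ssDNA TG4xF (10 nM) in Hepes pH 7.5, 250mM NaCl, 1uM ZnCl2, TCEP and 2-mercaptoethanol; compounds pin-transferred, 1 hr room temperature, fluorescence polarization read on CCD imager.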
# Potency means the concentration at half of the fitted maximal effect.
row,Compound,Potency
1,Fc1ccc(Nc2ccnc(-c3ccoc3)n2)cc1,> 20 µM (inactive)
2,O=C(c1cccc(F)c1)N1CCC[C@@]2(CCN(c3ccccc3)C2)C1,> 20 µM (inactive)
3,O=c1cnc2cnc(Oc3cccc(Cl)c3)nc2n1Cc1ccc(F)cc1,> 20 µM (inactive)
4,CS(=O)(=O)N1CCC2(CCCN(Cc3ccccc3)C2)CC1,> 20 µM (inactive)
5,O=C(c1cnccn1)N1CCC[C@@]2(CCN(Cc3cc(C(F)(F)F)cc(C(F)(F)F)c3)C2)C1,> 20 µM (inactive)
6,COc1ccc(C(=O)N2CCC[C@@]3(CCN(c4ccccn4)C3)C2)cc1,> 20 µM (inactive)
7,Cc1nc2cnc(N3CCN(C)CC3)nc2n(CCC#N)c1=O,> 20 µM (inactive)
8,N#Cc1cccc(NC(=O)N2CC3(CCN(C(=O)c4cc(C(F)(F)F)cc(C(F)(F)F)c4)CC3)C2)c1,> 20 µM (inactive)
9,Cn1c(=O)c(CCc2ccccc2)nc2cnc(N3CCNCC3)nc21,> 20 µM (inactive)
10,CNc1ncnc2ccc(-c3ccccc3C)cc12,> 20 µM (inactive)
11,COc1ccccc1CNc1nc(-c2ccccc2OC)nc2ccccc12,> 20 µM (inactive)
12,O=c1c(-c2ccccc2)nc2cnc(N3CCNCC3)nc2n1C1CC1,> 20 µM (inactive)
13,COc1ccc(CNc2ncnc3ccc(-c4ccccc4OC)cc23)c(OC)c1,> 20 µM (inactive)
14,CN(C)C(=O)c1ccc(-c2cncnc2Nc2ccccc2)cc1,> 20 µM (inactive)
15,CN(C)Cc1ccccc1-c1ccc2ncnc(N(C)Cc3ccco3)c2c1,> 20 µM (inactive)
16,COc1ccccc1CN1CC2(CCN(C(=O)c3ccncc3)CC2)C1,> 20 µM (inactive)
17,COc1cccc(-c2cncnc2NCCc2c[nH]c3ccc(OC)cc23)c1,> 20 µM (inactive)
18,CN(C)c1ncc2nc(CCc3ccccc3)c(=O)n(Cc3ccc(F)cc3)c2n1,> 20 µM (inactive)
19,COc1ccc(Oc2ncc3ncc(=O)n(Cc4cccs4)c3n2)cc1,> 20 µM (inactive)
20,CN1CCN(c2ncc3nc(-c4ccc(Cl)cc4)c(=O)n(C)c3n2)CC1,> 20 µM (inactive)
21,N#Cc1ccc(CN2CCC3(CC2)CCN(C(=O)c2cccc(F)c2)CC3)cc1,> 20 µM (inactive)
22,COc1ncc2nc(C)c(=O)n(Cc3ccc(F)cc3)c2n1,> 20 µM (inactive)
23,COc1ccc2[nH]cc(CCNc3ncnc4ccc(-c5ccoc5)cc34)c2c1,> 20 µM (inactive)
24,COc1ccccc1CN1CCC2(CCNCC2)CC1,> 20 µM (inactive)
